The values that follow come from PubChem BioAssay AID488969 (Vanderbilt High Throughput Screening Facility, 2010).

In all, about 110,000 compounds were measured (“z-score”: median about -0.1, highest 2% from about 2 on). The sample holds the highest values, similar compounds and a random draw of the others, so the mix is not that of the screen. Calls of active or inactive are those of the source.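 The calls were made as follows: active = z-score in the third read window above 3 or below -3; inactive = the rest.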

The target in this assay is Metabotropic glutamate receptor 8 (Rattus norvegicus) (UniProt P70579). Kind of assay: rat mGluR8 modulators via GIRK flux, primary screen, cell-based, thallium flux, HTS (AID 488969). Conditions: HEK293 rat mGluR8, GIRK (G protein-gated inwardly rectifying potassium channel) thallium flux, FluoZin2; at 10 µM; stronger effect = higher value; submaximal glutamate (EC20) added with thallium.
Metabotropic glutamate receptor 8 (Rattus norvegicus), sequence (P70579 whole entry, looked up): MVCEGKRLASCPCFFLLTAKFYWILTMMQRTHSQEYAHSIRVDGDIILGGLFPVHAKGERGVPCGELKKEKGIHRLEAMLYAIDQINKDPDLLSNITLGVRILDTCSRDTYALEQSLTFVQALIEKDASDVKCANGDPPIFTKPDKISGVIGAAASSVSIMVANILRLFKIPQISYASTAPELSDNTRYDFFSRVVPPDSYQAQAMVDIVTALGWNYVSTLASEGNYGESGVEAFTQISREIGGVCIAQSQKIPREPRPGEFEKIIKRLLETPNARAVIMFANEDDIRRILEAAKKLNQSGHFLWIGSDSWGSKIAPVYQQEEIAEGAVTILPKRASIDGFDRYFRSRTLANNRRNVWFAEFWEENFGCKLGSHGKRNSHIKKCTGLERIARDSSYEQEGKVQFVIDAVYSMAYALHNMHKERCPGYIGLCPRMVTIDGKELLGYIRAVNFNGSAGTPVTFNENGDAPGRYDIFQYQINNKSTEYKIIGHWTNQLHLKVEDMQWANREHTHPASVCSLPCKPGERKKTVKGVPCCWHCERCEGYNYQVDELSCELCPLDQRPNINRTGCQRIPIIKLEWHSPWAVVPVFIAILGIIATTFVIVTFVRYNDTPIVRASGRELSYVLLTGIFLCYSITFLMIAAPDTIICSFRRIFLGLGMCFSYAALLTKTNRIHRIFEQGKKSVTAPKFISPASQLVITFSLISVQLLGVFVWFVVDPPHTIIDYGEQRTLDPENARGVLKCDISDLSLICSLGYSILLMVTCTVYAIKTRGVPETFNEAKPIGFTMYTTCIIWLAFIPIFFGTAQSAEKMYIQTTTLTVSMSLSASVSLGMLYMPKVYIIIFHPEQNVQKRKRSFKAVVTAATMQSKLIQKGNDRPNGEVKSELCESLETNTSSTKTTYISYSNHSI
For the compound `CC(Nc1ccc(Br)cc1)C(=O)N/N=C/c1ccccc1OCc1ccccc1` (configuration not stated), the z-score is -0.283.

Take `COc1ccc(-n2c(Cc3cccn3C)nnc2SCC(=O)NCCc2ccccc2)cc1`: the z-score is -0.482.

For `COc1cc2c(cc1OC)C(COc1ccc3c(C)cc(=O)oc3c1)N(C(=O)c1ccco1)CC2` (configuration not stated), the z-score is 0.044.

As for `Cc1cc(C(=O)CSc2nnc(-c3ccccc3)n2C)c(C)n1C`, the z-score is -0.546.

Consider `CC(=O)/C(=N\Nc1ccccc1)Sc1nnc(-c2ccccc2)n1-c1ccccc1`, for which the z-score was -0.24.

Turning to `Cc1cc(NC(=O)C(=O)NCCN2CCN(C(=O)c3cccs3)CC2)ccc1Br`, the z-score was -0.64.

For `C/C(=N\NC(=O)c1cc(Cl)ccc1O)c1ccc(Br)s1`, the z-score is 6.48 (active).

As for `CC1(C)N=C(N)NC(Nc2ccc(Br)cc2)=N1`, the z-score was found to be -0.00115.

On to `CCOC(=O)c1cnc2c(C)cc(C)cc2c1Nc1ccc(S(=O)(=O)Nc2ncccn2)cc1`, for which the z-score was -0.378.

As to `Nc1nonc1C(=O)NCCNCc1ccccc1OCc1ccccc1F`, the z-score was 1.61.

In the case of `c1ccc(COc2ccc(OCCCNC3CCCC3)cc2)cc1`, the z-score is 2.46.

For `Cc1ccccc1NC(=O)COC(=O)CNC(=O)c1sc2ccccc2c1Cl`, the z-score is -1.08.

On to `Cc1ccc(Nc2n[nH]c(C)c2[N+](=O)[O-])cc1C`, for which the z-score amounted to 2.51.

Take `CCN(CC)CC(=O)Nc1ccc2c(c1)N(C(=O)CN(CC)CC)c1ccccc1CC2`: the z-score is -0.342.

With `COC(=O)c1ccccc1NC(=O)c1cc(-c2ccc(O)cc2)on1`, the z-score is -0.322.

`Cc1nn(-c2ccccc2)c(N2CCCC2)c1/C=N/NC(=S)Nc1ccccc1F`: the z-score amounted to 2.42.

With `COc1ccc(NC2=CC(c3ccc(OC)c(OC)c3)N(c3ccc(OC)cc3)C2=O)cc1` (configuration not stated), the z-score amounted to -0.044.

`CC(=O)Oc1ccc2oc(=O)c3c(c2c1)CCCN3C(=O)CN1CCN(c2ncccn2)CC1`: the z-score is -0.26.

Turning to `Cc1nc(NCCc2ccccc2F)c(C#N)c(C)c1[N+](=O)[O-]`, the z-score was 0.24.

For the compound `COc1cccc(NC(=O)C2CCN(Cc3cnn(-c4ccccc4)c3-n3cccc3)CC2)c1`, the z-score is -0.463.

`O=C(NNC(=S)NC1CCCCC1)c1sc2ccccc2c1Cl` had a z-score of -0.163.

As for `CCCNc1c(N)c(=O)oc2ccccc12`, the z-score was -1.25.

`CCN1CCN(C(=O)CN2C(=O)c3cccc4cccc2c34)CC1` returned a z-score of -0.191.

In turn, `C=CCSc1nnc(NC(=O)CSc2ccccn2)s1` displayed a z-score of -0.421.

For the compound `CCN(c1ccccc1)S(=O)(=O)c1ccc(NC(=S)NC(=O)c2cccs2)cc1`, the z-score is 2.75.

As for `Cc1cccc(C(=O)Nc2nc(C)c(C(=O)Nc3ccc4c(c3)CCC4)s2)c1`, the z-score is -0.0981.

Consider `CCc1ccc(/C=C/C(=O)C2C(=O)c3ccccc3C2=O)cc1`, for which the z-score was 3.92 (active).

Compound `COCCn1c(C)cc(C2=NNC(=Nc3ccccc3)SC2)c1C` had a z-score of -0.413.

Regarding `CCOC(=O)c1c(NC(=O)C2C3C=CC(C3)C2C(=O)O)sc2c1CCC(CC)C2` (configuration not stated), the z-score is 3.71 (active).

With `Cc1sc2ncnc(SCC(=O)N3CCCC3)c2c1C`, the z-score was 0.342.

Consider `CCOc1ccc(NC(=O)Cn2nnc(-c3ccccc3NC(=O)c3cccs3)n2)cc1`, for which the z-score was -0.124.

For `Cc1nc(NCCCO)c(C#N)c2c1COC(C)(C)C2`, the z-score was 1.53.

Regarding `CC1(C)CC(=O)c2sc(NC(=O)CN3C(=O)CCC3=O)nc2C1`, the z-score was determined as 2.59.

For the compound `CCOc1ccc(OCCSc2nc3ccccc3c(=O)[nH]2)cc1`, the z-score is -0.398.

`COc1ccc(C(=O)/C=C/c2cn(CN3CCN(C)CC3)c3ccccc23)cc1`: the z-score was -0.629.

`Cc1[nH]n2c(=O)cc(C(C)C)nc2c1-c1ccccc1` displayed a z-score of -0.963.

`Cc1cccc(N2C(=O)CS/C2=N\NC(=O)c2ccc(Br)cc2)c1C` had a z-score of 1.16.

`CN(C)CC(O)COc1ccc(-c2ccc(C#N)cc2)cc1` (configuration not stated): the z-score came out at 2.48.

`CCN(C(=O)c1ccco1)c1nc(CC(=O)Nc2ccc(Cl)cc2)cs1` registered a z-score of -0.635.

In turn, `O=C(CCl)c1ccc(Cc2ncc(C(F)(F)F)cc2Cl)s1` came in with a z-score of -0.0387.

As to `O=C(CN(C(=O)Cn1nnc(-c2cccs2)n1)c1ccc2c(c1)OCCO2)NC1CCCCC1`, the z-score is -0.0843.

Regarding `CN(C)c1ccc(P(=O)(Nc2ccc([N+](=O)[O-])cc2)N2CCOCC2)c(NC(=O)c2cccs2)c1` (configuration not stated), the z-score stood at -0.185.

In turn, `CCN(CC)c1ccc2cc(C(N)=O)c(=O)oc2c1` registered a z-score of -0.0435.

`O=C(Nc1ccc2oc(-c3ccccc3)nc2c1)C1CCCO1` (configuration not stated) had a z-score of -0.123.

In the case of `O=C1NC(c2ccccc2)C(C(=O)c2cccs2)C(O)(C(F)(F)F)N1` (configuration not stated), the z-score came to -0.23.

`COc1ccc(Nc2nc(N)nc(COc3ccc(OC)cc3)n2)cc1` displayed a z-score of -0.113.

As to `O=C(CSCc1ccccc1Br)N/N=C/c1ccc2c(c1)OCO2`, the z-score worked out at -0.0558.

As to `O=C(c1ccc(Cl)c([N+](=O)[O-])c1)N(Cc1ccccc1)C1CCS(=O)(=O)C1` (configuration not stated), the z-score came to 2.

As for `S=c1[nH]nc(-c2ccc3ccccc3n2)n1-c1ccccc1Cl`, the z-score was 0.0824.

On to `Cc1ccc(Oc2ncnc3sccc23)cc1`, for which the z-score was 0.102.

Turning to `C=C(C)c1cccc(C(C)(C)NC(=O)N2CC(C)OC(C)C2)c1` (configuration not stated), the z-score was -0.0325.

For the compound `CNC(=S)N/N=C/c1ccccc1Cl`, the z-score is 1.82.

For `O=C(COC(=O)CCCOc1ccc(Cl)cc1Cl)NCc1ccc(F)cc1`, the z-score is -0.191.

For `CC(=O)Nc1c(C)ccc2nsnc12`, the z-score is 0.0413.

In the case of `CC(C)CCn1c(O)c(N=Nc2ccccn2)c2ccccc21`, the z-score is 1.19.

Regarding `COc1ccc(/C=C/C(=O)Nc2nc(N)n(-c3ccccc3)n2)cc1`, the z-score is -0.0927.

In the case of `COC(=O)Nc1ccc(OCc2ccccc2)cc1`, the z-score is 0.466.

With `Cc1ccc(C(=O)NC(=S)Nn2cnnc2)cc1`, the z-score was -0.262.

`COc1cccc(NC(=O)NCCCSC2CCCCC2)c1`: the z-score is 4.47 (active).

For `Oc1[nH]c2ccccc2c1N=NC(=S)NCCc1ccccc1`, the z-score was 3.06 (active).

For the compound `Cc1ncoc1C(=O)Nc1ccc(Oc2ccccc2)cc1`, the z-score was determined as 2.26.

On to `Cc1ccccc1OCC(=O)N1N=C(C(F)(F)F)CC1(O)C(C)(C)C` (configuration not stated), for which the z-score was 1.61.

`CCCSc1cc(NCCOC(C)=O)c([N+](=O)[O-])c2nonc12` returned a z-score of 2.48.

As to `O=C(Nc1ccccc1)c1ccc(OC(=O)c2cc3ccccc3o2)cc1`, the z-score is -0.284.

Regarding `Cc1cc(C)n(-c2nnc(C)n2NC(=O)c2cccc(Cl)c2)n1`, the z-score is 0.0281.

As to `CC1CN=C2C(C(=O)Nc3ccccc3)=C(O)CC(c3ccccc3)N21` (configuration not stated), the z-score was 2.31.

`O=C(COC(=O)c1cn(-c2ccccc2)nc1-c1ccccc1)c1ccc([N+](=O)[O-])cc1` had a z-score of -0.413.

Consider `O=C(COc1ccc(S(=O)(=O)NC2CCCCC2)cc1Cl)Nc1ccc2c(c1)OCO2`, for which the z-score was 0.2.

In turn, `Cc1nn(-c2ccccc2)c(C)c1/C=N/NC(=O)CSc1nnc(-c2ccccc2)n1-c1ccc(Cl)cc1` displayed a z-score of 0.0544.

Regarding `CC(NC(=O)C1CCCCC1)C(=O)NC1=NCCS1` (configuration not stated), the z-score is 0.00509.

Take `COc1ccccc1CNC(=O)CSc1ccc(Br)cc1`: the z-score was found to be 0.558.

Turning to `CCOC(=O)c1c(CN2CCN(Cc3ccccc3)CC2)n(C)c2cc(Br)c(OC)cc12`, the z-score is 0.132.

Turning to `N=c1sccn1CC(=O)Nc1ccc(Cl)c(S(=O)(=O)N2CCOCC2)c1`, the z-score is 0.131.

For `COc1ccc(-n2c(C)nc3cc(C(=O)NCc4ccc5c(c4)OCO5)ccc32)cc1`, the z-score was -0.347.

Turning to `CCOC(=O)C1=C(C)Nc2nc3ccccc3n2C1c1ccccc1` (configuration not stated), the z-score was 0.0404.

Turning to `Cc1ccc(C(=O)OCC(=O)N2CC(=O)Nc3ccccc32)s1`, the z-score was 0.331.

`Cc1cc(C)nc(SCC(=O)NCc2ccco2)n1`: the z-score was found to be 0.232.

Regarding `CCn1c(SCc2nc(-c3ccccc3)no2)nnc1-c1ccco1`, the z-score stood at -0.421.

As to `O=c1c2c(n3nnnc3n1Cc1ccccc1)-c1ccccc1CC21CCCC1`, the z-score was found to be 0.0259.

With `CCCCCC[n+]1c(-c2ccc(Cl)cc2Cl)csc1Nc1ccccc1`, the z-score turned out to be -0.156.

`Fc1ccc(CNC(=S)Nc2cccc(Cl)c2)cc1`: the z-score is 5.18 (active).

`O=C(OC1CCCCC1=O)c1cccc(S(=O)(=O)NCc2ccccc2)c1` (configuration not stated): the z-score was -0.182.

In turn, `CCOC(=O)N1CCC(N(C(=O)Nc2ccc(Cl)c(Cl)c2)C(C)CC)CC1` (configuration not stated) showed a z-score of -0.099.

As for `Cc1ccccc1NC(=O)C(C#N)Cc1cccnc1` (configuration not stated), the z-score amounted to 2.26.

Compound `O=C1NC(=O)C2(COC(c3ccccc3Cl)OC2)S1` (configuration not stated) yielded a z-score of -0.116.

`CCCCCCn1cnc2c(c1=O)c1nc3ccccc3nc1n2Cc1cccs1`: the z-score is -1.43.

For `CC1CN(C(=O)/C=C/c2cccc([N+](=O)[O-])c2)CC(C)O1` (configuration not stated), the z-score is -0.164.

With `COC(=O)c1ccc(C(=O)OC)c(NC(=O)COC(=O)C23CC4CC(CC(O)(C4)C2)C3)c1`, the z-score was -1.04.

Regarding `FC(F)(F)COc1nc(OCC(F)(F)F)nc(N2CCN(c3ccccc3)CC2)n1`, the z-score worked out at -0.193.

With `Cc1ccc(C(=O)NC(=S)NNC(=O)c2ccccc2[N+](=O)[O-])cc1`, the z-score is 0.414.

As to `CC(=O)c1ccc(NC2OC(C)C(O)C(O)C2O)cc1` (configuration not stated), the z-score was 0.292.

For `CCc1nnc(NC(=O)CSc2nc(-c3ccccc3)cc(-c3ccc(OC)cc3)c2C#N)s1`, the z-score is -0.249.

For the compound `CC(C)(C)CC(C)(C)NCC(O)COc1c(F)cc(Br)cc1F` (configuration not stated), the z-score was 3.25 (active).

For the compound `CCC(=O)Nc1ccc(Cl)c(NC(=O)C(C)C)c1`, the z-score was 0.418.

As to `CN(C)CCCNc1oc(-c2cccc(Cl)c2)nc1C#N`, the z-score was -0.825.

As for `CC(C)NC(=S)Nc1cccc2cnccc12`, the z-score is -0.271.

As for `O=c1oc2ccccc2c(N2CCCC2)c1CN1CCCC1`, the z-score was found to be -0.557.

On to `CCn1nc(C(=O)N2CCN(Cc3ccc4c(c3)OCO4)CC2)c2ccccc2c1=O`, for which the z-score was -0.474.

As for `Cc1c(N=C2SCC(=O)N2/N=C/c2ccccc2)c(=O)n(-c2ccccc2)n1C`, the z-score was -0.023.

In the case of `O=C(Nc1ccccc1Br)C1CCC(=O)N1Cc1ccccc1Cl` (configuration not stated), the z-score was 0.19.

For `O=C(CSc1nnc(Cc2cc(=O)[nH]c(=O)[nH]2)n1-c1ccccc1)NCC1CCCO1` (configuration not stated), the z-score is 0.18.

As for `CC(C)CCNC(=O)C(C)N(C(=O)Cn1nnc(-c2ccc(F)cc2)n1)C1CCCC1` (configuration not stated), the z-score stood at 2.82.

Regarding `CCCCC(=O)Nc1ccc(C(=O)NNC(=O)CCCOc2ccc(Cl)cc2Cl)cc1`, the z-score is -0.184.

With `Cc1cs/c(=N\N=C\c2ccccc2)n1Cc1ccco1`, the z-score was -0.431.

For `CN=c1scc(-c2cccs2)n1/N=C/c1ccccc1O`, the z-score was 0.0374.

For `CN1CCN(CC(=O)N2c3ccccc3C(C)(c3ccc(Cl)cc3)CC2(C)C)CC1` (configuration not stated), the z-score is 3.21 (active).

Regarding `Cc1cc(C)nc(SCC(=O)c2c(N)n(C)c(=O)n(C)c2=O)n1`, the z-score was -0.282.

On to `Cc1nn(Cc2ccccc2)c(C)c1NC(=O)CCC(=O)O`, for which the z-score is -0.119.

As to `O=C(NCc1ccco1)C(c1ccc(F)cc1)N(CC1CCCO1)C(=O)Cn1nnc2ccccc21` (configuration not stated), the z-score is -0.299.

On to `COC(=O)c1ccc2c(=O)n(CC3CCCO3)c(=S)[nH]c2c1` (configuration not stated), for which the z-score is 7.72 (active).

Compound `S=c1[nH]nc(Cc2cccc3ccccc23)n1-c1ccccc1` came in with a z-score of -0.324.

With `CCOC(=O)C1CCN(C(=O)CSc2nnc(-c3ccco3)n2-c2ccccc2)CC1`, the z-score was -0.369.
